Assay results from PubChem BioAssay (NCI).
This is part of a sample that, as a whole, favours compounds with a hit. Of some 83,000 tested, about 20% had one in any assay.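 Percent growth is the endpoint: 0 to 100 indicates growth inhibition (40 means 60% inhibition), 0 means no net growth, and negative values indicate cell death.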 Values without a mark were called inactive. Activity calls are given as the source filed them. The calls were made as follows: active = growth percent below 10; inactive = the rest.

Columns and labels:
Assay in all cases: NCI-60 one-dose screen, 48 h (100 = growth as untreated, 0 = no growth, -100 = all killed)
[1] = system: SR leukemia; conditions: 10 µM unless noted
[2] = system: RPMI-8226 leukemia; conditions: 10 µM unless noted
[3] = system: OVCAR-8 ovarian; conditions: 10 µM unless noted
[4] = system: OVCAR-5 ovarian; conditions: 10 µM unless noted
[5] = system: OVCAR-4 ovarian; conditions: 10 µM unless noted
[6] = system: SK-OV-3 ovarian; conditions: 10 µM unless noted
[7] = system: IGROV1 ovarian; conditions: 10 µM unless noted
[8] = system: OVCAR-3 ovarian; conditions: 10 µM unless noted
[9] = system: HS 578T breast; conditions: 10 µM
[10] = system: NCI/ADR-RES ovarian; conditions: 10 µM unless noted
[11] = system: T-47D breast; conditions: 10 µM unless noted
[12] = system: MDA-MB-435 melanoma; conditions: 10 µM unless noted
[13] = system: SW-620 colon; conditions: 10 µM unless noted
[14] = system: MCF7 breast; conditions: 10 µM unless noted
[15] = system: HCT-116 colon; conditions: 10 µM unless noted
[16] = system: HCC-2998 colon; conditions: 10 µM
[17] = system: BT-549 breast; conditions: 10 µM unless noted
[18] = system: KM12 colon; conditions: 10 µM unless noted

CCCCCCCCCNCCCCCCCCC
growth [1]: -22.9% (active)
growth [2]: -22.4% (active)
growth [3]: 73.5%
growth [4]: 63.5%
growth [5]: 29.2%
growth [6]: 92.6%
growth [7]: 50.8%
growth [8]: 86%
growth [9]: 83.7%
growth [10]: 68.3%
growth [11]: 57.7%
growth [12]: 47.6%
growth [13]: 41.5%
growth [14]: 13.4%
growth [15]: 20.2%
growth [16]: 23.8%

COc1ccc2c(CCCCC(c3ccccc3)c3ccccc3)c3[n+](cc2c1OC)CCc1cc2c(cc1-3)OCO2
growth [1]: -35.8% (active)
growth [2]: -33% (active)
growth [3]: -54.8% (active)
growth [4]: -13.4% (active)
growth [5]: -80.2% (active)
growth [6]: -9.34% (active)
growth [7]: -52.1% (active)
growth [8]: -89.6% (active)
growth [9]: -20.1% (active)
growth [11]: -49.3% (active)
growth [17]: -74.2% (active)
growth [12]: -91.8% (active)
growth [13]: -76.9% (active)
growth [14]: -40.6% (active)
growth [15]: -52.8% (active)
growth [16]: -95.7% (active)
growth [18]: -71.5% (active)

Cc1ccc(-[n+]2c3cc(N)c(C)cc3nc3cc(C)c(Nc4ccccc4)cc32)cc1
growth [1]: -39.1% (active)
growth [2]: -36.5% (active)
growth [3]: -6.17% (active)
growth [4]: -61.3% (active)
growth [5]: -38.7% (active)
growth [6]: -90.4% (active)
growth [7]: -59.5% (active)
growth [8]: -97.4% (active)
growth [9]: 18.8%
growth [11]: -74.7% (active)
growth [12]: -73.6% (active)
growth [13]: -71.8% (active)
growth [14]: -81.8% (active)
growth [15]: -100% (active)
growth [16]: -98% (active)
growth [18]: -92.7% (active)

COC[C@@H](C)n1c(C2CCOCC2)nc2c1C1C=C(OC)C(c3c(C)noc3C)=CC1N=C2 (some centres not stated)
growth [1]: 31.1%
growth [2]: 10.4%
growth [3]: 57.1%
growth [4]: 70.3%
growth [5]: 42.8%
growth [6]: 39.6%
growth [7]: 39.4%
growth [8]: 28.9%
growth [9]: 35%
growth [11]: 44.6%
growth [17]: 62.6%
growth [12]: 41.6%
growth [13]: 72.1%
growth [14]: 15.5%
growth [15]: 53.4%
growth [16]: 52.7%
growth [18]: 43%

FC(F)(F)c1ccc(CNc2ccc(Cc3c[nH]c4ncc(Cl)cc34)cn2)cn1
growth [1]: 11.1%
growth [2]: 26.3%
growth [3]: 14.3%
growth [4]: 30.5%
growth [5]: 30%
growth [6]: 16%
growth [7]: 41%
growth [8]: 41.6%
growth [10]: 12.6%
growth [11]: -1.92% (active)
growth [17]: 26.3%
growth [12]: 6.37% (active)
growth [13]: 19%
growth [14]: 13.6%
growth [15]: 15.4%
growth [16]: 18.1%

Cc1c(N)ccc(-c2ccc(N)c(C)c2S(=O)(=O)O)c1S(=O)(=O)O
growth [1]: 102%
growth [2]: 107%
growth [3]: 107%
growth [4]: 101%
growth [5]: 112%
growth [6]: 111%
growth [7]: 110%
growth [8]: 124%
growth [9]: 106%
growth [10]: 102%
growth [11]: 106%
growth [12]: 114%
growth [13]: 109%
growth [14]: 108%
growth [15]: 101%
growth [16]: 102%
growth [18]: 116%

COc1cnc2c(c1)C(=O)c1c-2n(CCCn2ccnc2)c(=O)c2cc(Cl)ccc12
growth [1]: -10.3% (active)
growth [2]: -15.3% (active)
growth [3]: 17.4%
growth [4]: 26.6%
growth [5]: 40.4%
growth [6]: -28% (active)
growth [7]: 35.2%
growth [8]: -8.34% (active)
growth [9]: 75.1%
growth [11]: -1.88% (active)
growth [17]: 13.2%
growth [12]: 11%
growth [13]: 20.1%
growth [14]: 7.47% (active)
growth [15]: -20.7% (active)
growth [16]: 31.6%
growth [18]: 9.84% (active)

CCOc1ccc(N=C(C)Nc2ccc(OCC)cc2)cc1
growth [1]: 84.5%
growth [2]: 116%
growth [3]: 106%
growth [4]: 104%
growth [5]: 104%
growth [6]: 121%
growth [7]: 106%
growth [8]: 133%
growth [9]: 106%
growth [10]: 101%
growth [11]: 105%
growth [12]: 115%
growth [13]: 104%
growth [14]: 102%
growth [15]: 104%
growth [16]: 104%
growth [18]: 117%

COC(=O)CNC(=O)[C@@H](OC)[C@@H]1Cc2cc3cc(OC4CC(OC5CC(O)C(O)C(C)O5)C(O)C(C)O4)c(C)c(O)c3c(O)c2C(=O)[C@H]1OC1CC(OC2CC(OC3CC(C)(O)C(O)C(C)O3)C(O)C(C)O2)C(O)C(C)O1 (some centres not stated)
growth [1]: 11.1%
growth [2]: 2.86% (active)
growth [3]: 12.4%
growth [4]: 16.4%
growth [5]: 2.95% (active)
growth [6]: 24.3%
growth [7]: 32%
growth [8]: 3.71% (active)
growth [9]: -6.65% (active)
growth [11]: 11.3%
growth [17]: -44.3% (active)
growth [12]: -39.2% (active)
growth [13]: 12.7%
growth [14]: 7.64% (active)
growth [15]: 3.52% (active)
growth [16]: -42.3% (active)
growth [18]: 6.86% (active)

CC(=O)OC(C(=O)c1ccccc1)c1ccccc1 (configuration not stated)
growth [1]: 106%
growth [2]: 105%
growth [3]: 98%
growth [4]: 102%
growth [5]: 97.8%
growth [6]: 94.1%
growth [7]: 105%
growth [8]: 121%
growth [9]: 125%
growth [11]: 95.5%
growth [12]: 108%
growth [13]: 99.3%
growth [14]: 95.8%
growth [15]: 95.8%
growth [16]: 112%
growth [18]: 101%

COC(=O)[C@H](Cc1ccc(O)cc1)NC(=O)[C@@H](OC)[C@@H]1Cc2cc3cc(OC4CC(OC5CC(O)C(O)C(C)O5)C(O)C(C)O4)c(C)c(O)c3c(O)c2C(=O)[C@H]1OC1CC(OC2CC(OC3CC(C)(O)C(O)C(C)O3)C(O)C(C)O2)C(O)C(C)O1 (some centres not stated)
growth [1]: 9.7% (active)
growth [2]: -5.59% (active)
growth [3]: 9.74% (active)
growth [4]: 10.6%
growth [5]: 7.27% (active)
growth [6]: 20.7%
growth [7]: 31.2%
growth [8]: 5.52% (active)
growth [9]: -9.2% (active)
growth [11]: 4.63% (active)
growth [17]: -36.9% (active)
growth [12]: -26.8% (active)
growth [13]: 11.3%
growth [14]: 8.15% (active)
growth [15]: 4.11% (active)
growth [16]: -67% (active)
growth [18]: 5.68% (active)

COc1ccc(-n2c(=O)c3ccccc3n(Cc3ccc(C(=O)NO)cc3)c2=O)cc1
growth [1]: 7.16% (active)
growth [2]: 12%
growth [3]: -0.914% (active)
growth [4]: 58.4%
growth [5]: 17.1%
growth [6]: 28.3%
growth [7]: 14.4%
growth [8]: 8.92% (active)
growth [9]: 56.9%
growth [11]: 5.48% (active)
growth [17]: 36.2%
growth [12]: -84.2% (active)
growth [13]: -27.3% (active)
growth [14]: 25.9%
growth [15]: -19.9% (active)
growth [16]: 34%

COc1ccc(CCCc2c3[n+](cc4c(OC)c(OC)ccc24)CCc2cc4c(cc2-3)OCO4)cc1
growth [1]: 37.6%
growth [2]: 20.5%
growth [3]: 48.1%
growth [4]: 86.6%
growth [5]: 54.5%
growth [6]: 77.5%
growth [7]: 53.9%
growth [8]: 30%
growth [9]: 97.2%
growth [11]: 15.6%
growth [17]: 41.8%
growth [12]: 39.7%
growth [13]: 68.9%
growth [14]: 93.7%
growth [15]: 59.2%
growth [18]: 30.8%

CCCNC(=O)c1cn2ncnc(Nc3cc(C(=O)NC4CC4)ccc3C)c2c1C
growth [1]: 73.6%
growth [2]: 75.9%
growth [3]: 77.8%
growth [4]: 17.6%
growth [5]: 92.1%
growth [6]: 70.5%
growth [7]: 42.4%
growth [8]: 103%
growth [10]: 66.9%
growth [11]: 65.3%
growth [17]: 103%
growth [12]: 89.9%
growth [13]: 39%
growth [14]: 83.6%
growth [15]: 101%

Clc1nc(Cl)c2ncn(C/C=C\Cn3cnc4c(Cl)nc(Cl)nc43)c2n1
growth [1]: -48.2% (active)
growth [2]: -61.2% (active)
growth [3]: -57.4% (active)
growth [4]: -9.17% (active)
growth [5]: -89.2% (active)
growth [6]: 32.8%
growth [7]: -82.3% (active)
growth [8]: -97% (active)
growth [9]: -41.5% (active)
growth [10]: 30.1%
growth [11]: -44.4% (active)
growth [12]: -66.9% (active)
growth [13]: -52.6% (active)
growth [14]: -78% (active)
growth [15]: -71% (active)
growth [18]: -69.2% (active)

COc1cc2c(cc1OCCCCN1CCN(CC(=O)Nc3ccc(Cl)cc3C(=O)c3ccccc3Cl)CC1)N=CC1CCCN1C2=O (configuration not stated)
growth [1]: -66.7% (active)
growth [2]: -74% (active)
growth [3]: -65.5% (active)
growth [4]: -51.7% (active)
growth [5]: -91.4% (active)
growth [6]: -76% (active)
growth [7]: -88.2% (active)
growth [8]: -94.6% (active)
growth [9]: -66.4% (active)
growth [10]: 2.24% (active)
growth [11]: -65.4% (active)
growth [12]: -93.8% (active)
growth [13]: -57% (active)
growth [14]: -67.1% (active)
growth [15]: -66.2% (active)
growth [18]: -55.5% (active)
